The values that follow come from PubChem BioAssay (NCATS).

Records with an inconclusive call do not appear. Values without a mark were called inactive. Activity calls are given as the source filed them. Unless noted, the call rests on the fitted dose curve; in most records, active means well fitted curve in the direction sought with a large enough effect; inconclusive means small, poorly fitted or top-dose-only effect, or another doubt; inactive means no such curve, though single readings can be large; an effect the other way counts as inactive or inconclusive.

Assay [1] concerns the target Aldehyde dehydrogenase, mitochondrial (Homo sapiens) (UniProt P05091). Put plainly: qHTS for Inhibitors of the Aldehyde Dehydrogenase Family (ALDH2) Confirmatory screens (AID 2061303; active means well fitted inhibition curve with a large enough effect; title and protocol of this record describe different tests; further: nearly all actives have a fitted effect of over 45% in size; further: potency means the concentration at half of the fitted maximal effect). (In qHTS, concentration-response curves come from the screen itself.)
A short description of assay [2]: qHTS for Inhibitors of the Aldehyde Dehydrogenase Family (ALDH1A2, ALDH1A3, ALDH2, ALDH3A1) (AID 2061307). Further: nearly all actives have a fitted effect of over 50% in size. On Potency: test system not described further here; potency means the concentration at half of the fitted maximal effect.
In assay [3] the target is Aldehyde dehydrogenase, mitochondrial (Homo sapiens) (UniProt P05091). Kind of assay: qHTS for Inhibitors of the Aldehyde Dehydrogenase Family (ALDH2) Primary screen (AID 2061308). Further: nearly all actives have a fitted effect of over 55% in size. Further: potency means the concentration at half of the fitted maximal effect.
Assay [4] deals with Retinaldehyde dehydrogenase 3 (Homo sapiens) (UniProt P47895). Kind of assay: qHTS for Inhibitors of the Aldehyde Dehydrogenase Family (ALDH1A3) Confirmatory screens (AID 2061311). Further: nearly all actives have a fitted effect of over 60% in size. Further: potency means the concentration at half of the fitted maximal effect.
For assay [5], the target named is Retinal dehydrogenase 2 (Homo sapiens) (UniProt O94788). Put plainly: qHTS for Inhibitors of the Aldehyde Dehydrogenase Family (ALDH1A2) Confirmation screens (AID 2061314). Further: nearly all actives have a fitted effect of over 65% in size. Further: potency means the concentration at half of the fitted maximal effect.
Assay [6] addresses Retinaldehyde dehydrogenase 3 (Homo sapiens) (UniProt P47895). Put plainly: qHTS for Inhibitors of the Aldehyde Dehydrogenase Family (ALDH1A3) Primary screen (AID 2061315).
For assay [7], the target named is Aldehyde dehydrogenase 1A1 (Homo sapiens) (UniProt P00352). Put plainly: qHTS for Inhibitors of the Aldehyde Dehydrogenase Family (ALDH1A1) Confirmatory screens (AID 2061316). Further: nearly all actives have a fitted effect of over 65% in size. Further: potency means the concentration at half of the fitted maximal effect.

With `Oc1cc(Nc2cccnc2)cc2cccnc12`, the Potency result in assay [1], in assay [2], in assay [3] and in assay [5] was “inactive” each time. For the same compound, the Potency in assay [4] is 0.283 µM (active).
As to `O=C1CCCC2=C1C(c1cccnc1Cl)N=C(Nc1nc3ccccc3o1)N2` (stereo not given), the Potency result in assay [1], in assay [2], in assay [3], in assay [4] and in assay [6] was “inactive” in each case. The Potency in assay [5] is 22.5 µM (active).
Regarding `Cc1cn([C@H]2C[C@H](N[S+](=O)([O-])Cc3ccc(Cl)cc3)[C@@H](CO)O2)c(=O)[nH]c1=O`, the Potency entry in assay [1], in assay [2], in assay [3], in assay [4], in assay [5] and in assay [6] was “inactive” in each case.
As to `CCOC(=O)c1cccc(-n2cnc(/C=C3\NC(=O)N(CC(=O)O)C3=O)c2)c1`, the Potency result in assay [1], in assay [2], in assay [3], in assay [4], in assay [5] and in assay [6] was “inactive” throughout. In addition, the Potency result in assay [7] is “inactive”.
For the compound `C[C@@H](N)C(=O)Nc1ccc(Cl)cc1C(=O)c1ccc[nH]1`, the Potency result in assay [1], in assay [2], in assay [3], in assay [4], in assay [5] and in assay [6] was “inactive” in each case.
Take `NC(=O)C1CCN(c2ncc(-c3ccc(Cl)cc3)s2)CC1`: the Potency result in assay [1], in assay [3], in assay [4], in assay [5] and in assay [6] was “inactive” throughout. Besides, the Potency in assay [2] is 12.7 µM (active).
Consider `Nc1ncnc2c1ncn2[C@@H]1O[C@H](CN[S+](=O)([O-])NC(=O)c2cccc(-c3noc(-c4ccccc4F)n3)c2)[C@@H](O)[C@H]1O`, for which the Potency entry in assay [1] and in assay [3] was “inactive” each time. Besides, the Potency is 1.2 µM (active) in assay [2], 0.252 µM (active) in assay [4] and 14.2 µM (active) in assay [5].
For `c1cncc(CNc2ncnc3ccc(-c4ccoc4)cc23)c1`, the Potency entry in assay [1], in assay [2], in assay [3], in assay [4], in assay [5] and in assay [6] was “inactive” each time.
Turning to `Oc1cc(Nc2ccccc2)cc2cccnc12`, the Potency entry in assay [1], in assay [2], in assay [3] and in assay [5] was “inactive” throughout. Also, the Potency in assay [4] is 0.283 µM (active).
On to `Cc1ccc(OCCn2c(CCNC(=O)c3cccc(Cl)c3)nc3ccccc32)cc1`, for which the Potency result in assay [1], in assay [2], in assay [3], in assay [4], in assay [5] and in assay [6] was “inactive” in each case.
With `COc1ccc(CN2C(=O)c3ccccc3NC2c2ccc(OC)c(COc3ccc(NC(C)=O)cc3)c2)cc1` (stereo not given), the Potency in assay [1] is 17.8 µM (active); in assay [2], 7.94 µM (active); in assay [4], 2.24 µM (active); in assay [5] it was 6.34 µM (active). Moreover, the Potency result in assay [3] and in assay [6] was “inactive” in each case.
With `N#CSc1cc(SC#N)c(N)nc1N`, the Potency was 14.1 µM (active) in assay [1]; 5.62 µM (active) in assay [2]; 3.55 µM (active) in assay [3]; 10.1 µM (active) in assay [4]; 1.79 µM (active) in assay [5]; 0.896 µM (active) in assay [7]. Further, the Potency entry in assay [6] is “inactive”.
On to `O=C(Nc1ccccc1)OCc1c(-c2ccccc2)no[n+]1[O-]`, for which the Potency result in assay [1], in assay [3], in assay [4], in assay [5] and in assay [6] was “inactive” in each case. Moreover, the Potency in assay [2] is 11.3 µM (active).
Take `CCCCC(=O)N1CCC(C(=O)Nc2ccc([S+](=O)([O-])Nc3nccs3)cc2)CC1`: the Potency entry in assay [1], in assay [2], in assay [3], in assay [4], in assay [5] and in assay [6] was “inactive” each time.
On to `Cc1ccccc1C[C@H](C(=O)O)N1C(=O)c2ccc(C(=O)O)cc2C1=O`, for which the Potency entry in assay [1], in assay [2], in assay [3], in assay [4], in assay [5] and in assay [6] was “inactive” in each case. For the same compound, the Potency result in assay [7] is “inactive”.
As to `Cc1ccc(-c2nccc(=O)n2CC(=O)NCCc2ccccc2)cc1`, the Potency entry in assay [1], in assay [2], in assay [3], in assay [4], in assay [5] and in assay [6] was “inactive” in each case.
In the case of `Cc1cc(N2C(=O)c3ccccc3C2=O)n[nH]1`, the Potency entry in assay [1], in assay [2], in assay [3], in assay [4], in assay [5] and in assay [6] was “inactive” in each case. Also, the Potency result in assay [7] is “inactive”.
As for `Cc1cc2c(s1)c1cnn(Cc3c(Cl)ccc(C)c3F)c(=O)c1n2C`, the Potency entry in assay [1], in assay [2], in assay [3], in assay [4], in assay [5] and in assay [6] was “inactive” throughout. Besides, the Potency entry in assay [7] is “inactive”.
In the case of `Cc1nnc(-c2cnn(C)c2N)n1CCCn1ccnc1`, the Potency result in assay [1], in assay [2], in assay [3], in assay [4], in assay [5] and in assay [6] was “inactive” each time. For the same compound, in assay [7], the Potency result was “inactive”.
For the compound `CCOc1ccccc1-c1nnc2n1N=C(c1ccc(OC)cc1)CS2`, the Potency result in assay [1], in assay [3], in assay [4], in assay [5] and in assay [6] was “inactive” in each case. Moreover, the Potency in assay [2] is 7.94 µM (active); in assay [7] it was 17.9 µM (active).
Consider `N#Cc1nc(NCCO)nc(Nc2ccccc2)n1`, for which the Potency entry in assay [1], in assay [2], in assay [3], in assay [4], in assay [5] and in assay [6] was “inactive” in each case. Also, the Potency result in assay [7] is “inactive”.
`Cc1nc2ccccn2c1P(=O)(c1ccccc1)c1ccccc1`: the Potency entry in assay [1], in assay [2], in assay [3], in assay [4], in assay [5] and in assay [6] was “inactive” throughout. For the same compound, the Potency entry in assay [7] is “inactive”.
Consider `COc1ccc(N2Cc3cccc(C(=O)O)c3C2=O)c(OC)c1`, for which the Potency result in assay [1], in assay [2], in assay [3], in assay [4], in assay [5] and in assay [6] was “inactive” in each case. For the same compound, the Potency result in assay [7] was “inactive”.
With `CC(C)(C)c1ccc(C[C@H](C(=O)O)N2C(=O)c3ccc(C(=O)O)cc3C2=O)cc1`, the Potency result in assay [1], in assay [2], in assay [3], in assay [4], in assay [5] and in assay [6] was “inactive” each time. For the same compound, the Potency result in assay [7] is “inactive”.
As to `c1cncc(-c2ccc(CNc3nc(C4CCCC4)nc4ccccc34)cc2)c1`, the Potency result in assay [1], in assay [2], in assay [3], in assay [5], in assay [6] and in assay [7] was “inactive” throughout. Also, in assay [4], the Potency is 11.3 µM (active).
Turning to `Fc1cc(Nc2nc(-c3ccncc3)nc3ccccc23)ccc1N1CCCCC1`, the Potency entry in assay [1], in assay [2], in assay [3] and in assay [6] was “inactive” throughout. The Potency in assay [4] was 11.3 µM (active); in assay [5] it was 0.712 µM (active); in assay [7] it was 3.57 µM (active).
Consider `Cc1cccc(OC2=NS(=O)(=O)c3ccccc32)c1`, for which the Potency entry in assay [1], in assay [2], in assay [3], in assay [4], in assay [5] and in assay [6] was “inactive” in each case. Moreover, the Potency entry in assay [7] was “inactive”.
On to `O=C1c2ccccc2NC(c2ccc(-c3cccc([N+](=O)[O-])c3)o2)N1O` (stereo not given), for which the Potency in assay [1] is 4.49 µM (active); in assay [2], 2.25 µM (active); in assay [3], 10 µM (active); in assay [4], 4.49 µM (active); in assay [5], 2.52 µM (active); in assay [7] it was 3.18 µM (active). Besides, the Potency result in assay [6] is “inactive”.
